We go through seven compounds from PubChem BioAssay (Tox21).

A number with no mark means an inactive call. Results filed as inconclusive are left out. Activity calls are given as the source filed them. Unless noted, the call rests on the fitted dose curve.

A short description of test [1]: qHTS assay to identify small molecule antagonists of the sonic hedgehog signaling (Shh) pathway (AID 1259369). Further: nearly all actives have a fitted effect of over 45% in size. A digest of the protocol: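 NIH/3T3-derived Gli1-Luc reporter cells plated 4 h, dosed with compound, then stimulated with conditioned medium for 24 h at 37 C. Firefly luciferase luminescence read after 30 min with detection reagent at room temperature.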

For test [2], the target named is Estrogen receptor beta (Homo sapiens) (UniProt Q92731). In words: qHTS assay to identify small molecule agonists of the estrogen receptor beta (ER-beta) signaling pathway (AID 1259377; active means well fitted activation curve with a large enough effect in the signal ratio in the repeat runs, not every such curve was filed as active; the % refers to the signal ratio). A digest of the protocol: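 A UAS-controlled beta-lactamase reporter in ER-beta-UAS-bla HEK293T cells reports receptor activation. Compounds act for 16 hr at 37C in 2% charcoal-stripped serum, and a FRET substrate is read by fluorescence after 2 hours.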
Chain of Estrogen receptor beta (Homo sapiens) (Q92731 whole entry, looked up): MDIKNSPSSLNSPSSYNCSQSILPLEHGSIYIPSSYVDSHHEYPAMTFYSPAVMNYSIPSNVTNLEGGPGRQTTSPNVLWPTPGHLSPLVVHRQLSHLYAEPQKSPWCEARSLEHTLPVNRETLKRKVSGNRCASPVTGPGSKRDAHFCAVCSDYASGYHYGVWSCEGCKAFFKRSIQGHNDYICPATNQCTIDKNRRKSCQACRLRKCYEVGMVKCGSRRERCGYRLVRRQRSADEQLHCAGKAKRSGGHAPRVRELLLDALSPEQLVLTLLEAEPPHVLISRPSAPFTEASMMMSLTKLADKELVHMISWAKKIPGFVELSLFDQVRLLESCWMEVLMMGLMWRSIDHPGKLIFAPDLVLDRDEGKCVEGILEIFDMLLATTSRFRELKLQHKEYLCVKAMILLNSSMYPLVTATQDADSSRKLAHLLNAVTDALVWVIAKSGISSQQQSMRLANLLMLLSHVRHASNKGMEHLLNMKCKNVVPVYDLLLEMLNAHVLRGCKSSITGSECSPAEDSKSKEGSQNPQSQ

The target is the same in test [3]. In words: qHTS assay to identify small molecule antagonists of the estrogen receptor beta (ER-beta) signaling pathway (AID 1259378; active means well fitted inhibition curve with a large enough effect in the signal ratio in the repeat runs, not every such curve was filed as active; the % refers to the signal ratio; further: potency means the concentration at half of the fitted maximal effect). The essentials: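 Antagonist mode: compounds added to beta-lactamase reporter HEK293T ER-beta-UAS cells stimulated with E2 (1nM final), 16 hr at 37C. LiveBLAzer B/G FRET substrate, 2 hours room temperature, fluorescence read-out.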

A short description of test [4]: qHTS assay to identify small molecule agonists of the androgen receptor (AR) signaling pathway in the presence of an antagonist - cell viability counter screen (AID 1259379; active means well fitted curve in the direction sought with a large enough effect in the repeat runs; an effect the other way counts as inactive or inconclusive;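 further: MDA-kb2 human breast cancer cells carrying an MMTV luciferase reporter; series mostly up to about 92 µM; nearly all actives have a fitted effect of over 25% in size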). The essentials: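 MDA-kb2 cells (MMTV-luciferase, AR/GR), 3,000/well, 5 h attachment, then 3.0 µM nilutamide (final) and compounds at 15 concentrations. Viability by CellTiter-Fluor fluorescence after 16 h at 37 °C, 0% CO2, in the reporter wells.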

Test [5] has as its target Estrogen receptor (Homo sapiens) (UniProt P03372). In words: qHTS assay to identify small molecule agonists of the estrogen receptor alpha (ER-alpha) signaling pathway in the presence of an antagonist (AID 1259383). Further: top concentration of the series differs between compounds; nearly all actives have a fitted effect of over 15% in size. The essentials: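 VM7Luc4E2 cells express endogenous full-length ER-alpha with an ERE-luciferase reporter and were hormone-deprived for 5 days. Compounds at 15 concentrations were added with 10.0nM ICI-182,780 for 22hr at 37C. Luminescence was read with ONE-Glo.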

Test [6] in a line: qHTS assay to identify small molecule agonists or antagonists of the thyroid stimulating hormone receptor (TSHR) signaling pathway - wild type cell line counter screen (AID 1259384). The essentials:
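Counter screen in untransfected Hek293: compounds (15-point titration, triplicate) plus phosphodiesterase inhibitor Ro20-1724 added after 18 h plating; 30 min RT. Intracellular cAMP via competitive d2/cryptate immunoassay, 1 h incubation.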

Test [7] addresses Thyrotropin receptor (Homo sapiens) (UniProt P16473). In words: qHTS assay to identify small molecule antagonists of the thyroid stimulating hormone receptor (TSHR) signaling pathway (AID 1259385). Further: nearly all actives have a fitted effect of over 20% in size. The essentials: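 Antagonist mode: compound-treated TSHR-expressing HEK293 cells were stimulated with 1.5 ng/mL TSH (final) in presence of Ro20-1724 for 30 min at RT. HTRF cAMP detection after 1 h; each compound tested at 15 concentrations, triplicate.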

Test [8] is described as follows: qHTS assay to identify small molecule agonists of the estrogen receptor alpha (ER-alpha) signaling pathway in the presence of an antagonist - cell viability counter screen (AID 1259386; active means well fitted curve in the direction sought with a large enough effect in the repeat runs; an effect the other way counts as inactive or inconclusive;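 further: series mostly up to about 92 µM; cells exposed to compounds for 22 h at 37 °C before the viability read; nearly all actives have a fitted effect of over 30% in size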). The essentials: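 Cell viability in VM7Luc4E2 cells (endogenous full-length ER-alpha) measured by CellTiter-Fluor fluorescence in the same wells as the luciferase screen. Cells pre-cultured 5 days in charcoal-stripped serum, then treated 22 h with compounds at 15 concentrations plus 10.0nM ICI-182,780.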

For test [9], the target named is Progesterone receptor (Homo sapiens) (UniProt P06401). In words: qHTS assay to identify small molecule agonists of the progesterone receptor (PR) signaling pathway (AID 1346784). Further: nearly all actives have a fitted effect of over 30% in size. The essentials:
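Agonist mode, quantitative HTS format in a HEK 293T line expressing a UAS-controlled beta-lactamase reporter; 16 hr compound exposure at 37C in 2% charcoal-stripped FBS, then LiveBLAzer B/G FRET fluorescence.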

The target is the same in test [10]. The experiment in a line: qHTS assay to identify small molecule antagonists of the progesterone receptor (PR) signaling pathway (AID 1346795; active means well fitted inhibition curve with a large enough effect in the signal ratio in the repeat runs, not every such curve was filed as active; the % refers to the signal ratio; further: potency means the concentration at half of the fitted maximal effect). The essentials: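 HEK293T PR-UAS-bla reporter cells in charcoal-stripped serum (2%) received compound after a 6 hr settling period, followed by R5020 agonist at 1 nM final; 16 hr incubation preceded the FRET substrate step and fluorescence measurement.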

A short description of test [11]: qHTS assay to identify small molecule antagonists of the progesterone receptor (PR) signaling pathway - cell viability counter screen (AID 1346798; active means well fitted curve in the direction sought with a large enough effect in the repeat runs; an effect the other way counts as inactive or inconclusive; further: nearly all actives have a fitted effect of over 50% in size; further: potency means the concentration at half of the fitted maximal effect). A digest of the protocol: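 Same-well multiplex: after 16 hr at 37C with compound and R5020 stimulation, HEK293T cells carrying a UAS-bla reporter received LiveBLAzer substrate (2 hr RT), then CellTiter-Glo (30 min RT) for luminescent viability.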

The nature of test [12]: qHTS assay to identify small molecule agonists of the progesterone receptor (PR) signaling pathway - cell viability counter screen (AID 1346799). Further: nearly all actives have a fitted effect of over 45% in size. Further: potency means the concentration at half of the fitted maximal effect. A digest of the protocol: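 Counter screen for cytotoxicity: compound-treated PR-UAS-bla HEK293T cells (16 hr, 37C, 5% CO2) were assayed with CellTiter-Glo, luminescence measured after 30 min at room temperature.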
Test [13] is described as follows: qHTS assay to identify small molecule antagonists of the TGF-beta/Smad signaling pathway - cell viability counter screen (AID 1346824; active means well fitted curve in the direction sought with a large enough effect in the repeat runs; an effect the other way counts as inactive or inconclusive; further: nearly all actives have a fitted effect of over 50% in size). The essentials:
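Cytotoxicity counter-screen run in the same wells as the beta-lactamase Smad reporter read: CellTiter-Glo luminescence after 30 min at room temperature. HEK 293T SBE-bla cells had 5 hr compound exposure at 37 C with TGF-beta1 (0.25 ng/mL stock).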

The nature of test [14]: qHTS assay to identify small molecule agonists of the TGF-beta/Smad signaling pathway - cell viability counter screen (AID 1346829; active means well fitted curve in the direction sought with a large enough effect in the repeat runs; an effect the other way counts as inactive or inconclusive; further: top concentration of the series differs between compounds; nearly all actives have a fitted effect of over 45% in size). A digest of the protocol:
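Same-well cytotoxicity: CellTiter-Glo added after the 2 hr room-temperature beta-lactamase substrate step, luminescence measured 30 min later; cells had 5 hr of compound at 37 C.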

The nature of test [15]: qHTS assay to identify small molecule agonists of the TGF-beta/Smad signaling pathway (AID 1346859; active means well fitted activation curve with a large enough effect in the signal ratio in the repeat runs, not every such curve was filed as active; the % refers to the signal ratio; further: series mostly up to about 77 µM). A digest of the protocol:
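Smad-responsive beta-lactamase reporter cells (HEK 293T) received compounds from DMSO stocks after overnight attachment, were incubated 5 hr, then treated 2 hr with FRET substrate before dual-emission fluorescence measurement (405 nm excitation).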

Test [16] concerns the target Thyrotropin-releasing hormone receptor (Homo sapiens) (UniProt P34981). The experiment in a line: qHTS assay to identify small molecule antagonists of the thyrotropin-releasing hormone receptor (TRHR) signaling pathway (AID 1346877; active means well fitted inhibition curve with a large enough effect in the repeat runs, not every such curve was filed as active; further: series mostly up to about 51 µM). A digest of the protocol: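 TRHR-expressing HEK293 cells loaded with calcium dye for 2 h at 37 C; compounds pre-incubated 5 min at room temperature before TRH challenge at 1 nM final. Intracellular calcium fluorescence read kinetically for 3 min; 15 concentrations in triplicate.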

The target is the same in test [17]. In words: qHTS assay to identify small molecule agonists of the thyrotropin-releasing hormone receptor (TRHR) signaling pathway (AID 1346891). Further: series mostly up to about 58 µM. A digest of the protocol:
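Agonist-mode calcium mobilisation screen: TRHR-transfected HEK293 cells cultured overnight (18 h), dye-loaded for 2 h at 37 °C, exposed to compounds, and monitored by fluorescence for 3 min.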

Test [18] in a line: qHTS assay to identify small molecule antagonists of the estrogen receptor beta (ER-beta) signaling pathway - cell viability counter screen (AID 1259382; active means well fitted curve in the direction sought with a large enough effect in the repeat runs; an effect the other way counts as inactive or inconclusive;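 further: HEK293T cells carrying ER-beta-UAS-bla reporter stimulated with estradiol; series mostly up to about 92 µM; nearly all actives have a fitted effect of over 55% in size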). The essentials:
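ER-beta-UAS-bla HEK293T cells in 2% charcoal-stripped FBS medium, treated with compound plus 1 nM 17-beta-estradiol for 16 h at 37C. Viability read by CellTiter-Glo luminescence after 30 min at room temperature in the same wells.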

Test [19] addresses Androgen receptor (Homo sapiens) (UniProt P10275). The experiment in a line: qHTS assay to identify small molecule agonists of the androgen receptor (AR) signaling pathway in the presence of an antagonist (AID 1259381). Further: nearly all actives have a fitted effect of over 15% in size. The essentials: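 MDA-kb2 cells carrying MMTV-luciferase (AR/GR responsive), 3,000 cells/well, co-treated with 3.0 uM nilutamide final. Compounds at 15 concentrations, 16 hr at 37C without CO2. Luciferase luminescence read after 30 min with ONE-Glo.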

Chain of Estrogen receptor (Homo sapiens) (P03372 whole entry, looked up): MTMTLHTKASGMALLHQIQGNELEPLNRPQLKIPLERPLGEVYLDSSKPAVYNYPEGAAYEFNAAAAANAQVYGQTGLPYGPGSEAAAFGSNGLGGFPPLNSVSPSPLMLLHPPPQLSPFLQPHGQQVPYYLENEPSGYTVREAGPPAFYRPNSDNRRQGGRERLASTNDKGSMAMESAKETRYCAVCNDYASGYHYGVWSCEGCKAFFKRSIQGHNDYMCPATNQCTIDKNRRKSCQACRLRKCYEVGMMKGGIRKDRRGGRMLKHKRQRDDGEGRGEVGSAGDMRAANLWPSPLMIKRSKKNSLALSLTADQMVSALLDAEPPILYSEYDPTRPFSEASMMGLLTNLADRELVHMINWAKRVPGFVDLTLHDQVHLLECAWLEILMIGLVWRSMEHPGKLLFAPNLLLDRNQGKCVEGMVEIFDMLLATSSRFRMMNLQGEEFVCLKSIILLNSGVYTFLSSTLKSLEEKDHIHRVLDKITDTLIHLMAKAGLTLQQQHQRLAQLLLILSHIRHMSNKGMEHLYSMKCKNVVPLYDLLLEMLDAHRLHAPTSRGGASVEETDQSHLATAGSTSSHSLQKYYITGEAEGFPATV
Chain of Thyrotropin receptor (Homo sapiens) (P16473 whole entry, looked up): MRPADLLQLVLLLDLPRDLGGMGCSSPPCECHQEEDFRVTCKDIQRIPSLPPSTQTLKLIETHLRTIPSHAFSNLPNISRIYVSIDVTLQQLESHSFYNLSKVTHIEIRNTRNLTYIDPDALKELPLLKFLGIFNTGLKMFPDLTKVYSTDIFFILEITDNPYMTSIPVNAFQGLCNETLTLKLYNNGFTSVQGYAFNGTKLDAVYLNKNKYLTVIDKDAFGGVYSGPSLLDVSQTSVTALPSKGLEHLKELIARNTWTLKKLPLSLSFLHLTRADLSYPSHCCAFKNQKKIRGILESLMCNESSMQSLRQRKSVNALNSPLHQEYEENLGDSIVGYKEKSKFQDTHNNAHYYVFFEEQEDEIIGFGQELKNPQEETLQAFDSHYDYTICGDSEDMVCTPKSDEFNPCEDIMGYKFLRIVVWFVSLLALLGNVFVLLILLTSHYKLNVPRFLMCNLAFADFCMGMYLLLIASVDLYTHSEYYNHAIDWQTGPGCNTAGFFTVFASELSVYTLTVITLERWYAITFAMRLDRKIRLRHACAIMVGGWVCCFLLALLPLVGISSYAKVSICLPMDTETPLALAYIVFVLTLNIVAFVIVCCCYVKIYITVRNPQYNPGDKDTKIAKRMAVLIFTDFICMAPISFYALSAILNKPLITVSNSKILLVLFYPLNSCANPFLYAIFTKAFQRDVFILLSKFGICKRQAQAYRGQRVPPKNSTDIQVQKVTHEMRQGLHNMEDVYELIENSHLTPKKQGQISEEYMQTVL
Chain of Progesterone receptor (Homo sapiens) (P06401 whole entry, looked up): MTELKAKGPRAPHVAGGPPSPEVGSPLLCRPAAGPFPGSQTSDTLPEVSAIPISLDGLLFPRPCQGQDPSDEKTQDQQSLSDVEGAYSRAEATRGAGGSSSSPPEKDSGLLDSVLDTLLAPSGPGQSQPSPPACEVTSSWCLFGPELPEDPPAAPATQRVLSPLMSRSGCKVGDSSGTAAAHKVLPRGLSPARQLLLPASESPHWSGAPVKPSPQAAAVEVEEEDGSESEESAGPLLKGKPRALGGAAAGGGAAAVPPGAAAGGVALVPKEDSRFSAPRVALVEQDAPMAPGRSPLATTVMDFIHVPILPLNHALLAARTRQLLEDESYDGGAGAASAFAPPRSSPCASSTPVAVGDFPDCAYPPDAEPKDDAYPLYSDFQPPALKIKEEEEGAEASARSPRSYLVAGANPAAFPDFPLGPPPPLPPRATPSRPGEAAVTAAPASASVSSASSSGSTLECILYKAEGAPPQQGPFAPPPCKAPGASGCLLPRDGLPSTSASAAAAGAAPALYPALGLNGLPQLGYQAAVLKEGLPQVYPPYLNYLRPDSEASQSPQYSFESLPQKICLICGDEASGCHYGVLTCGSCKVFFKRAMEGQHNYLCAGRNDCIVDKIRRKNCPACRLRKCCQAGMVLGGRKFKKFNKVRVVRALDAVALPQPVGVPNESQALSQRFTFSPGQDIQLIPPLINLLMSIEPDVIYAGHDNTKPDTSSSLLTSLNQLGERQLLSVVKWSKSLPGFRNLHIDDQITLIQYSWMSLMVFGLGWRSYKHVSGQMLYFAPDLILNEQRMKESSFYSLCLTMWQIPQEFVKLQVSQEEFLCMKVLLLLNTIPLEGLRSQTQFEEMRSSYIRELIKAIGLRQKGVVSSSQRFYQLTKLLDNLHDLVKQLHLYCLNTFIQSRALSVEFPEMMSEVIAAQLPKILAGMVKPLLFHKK
Chain of Thyrotropin-releasing hormone receptor (Homo sapiens) (P34981 whole entry, looked up): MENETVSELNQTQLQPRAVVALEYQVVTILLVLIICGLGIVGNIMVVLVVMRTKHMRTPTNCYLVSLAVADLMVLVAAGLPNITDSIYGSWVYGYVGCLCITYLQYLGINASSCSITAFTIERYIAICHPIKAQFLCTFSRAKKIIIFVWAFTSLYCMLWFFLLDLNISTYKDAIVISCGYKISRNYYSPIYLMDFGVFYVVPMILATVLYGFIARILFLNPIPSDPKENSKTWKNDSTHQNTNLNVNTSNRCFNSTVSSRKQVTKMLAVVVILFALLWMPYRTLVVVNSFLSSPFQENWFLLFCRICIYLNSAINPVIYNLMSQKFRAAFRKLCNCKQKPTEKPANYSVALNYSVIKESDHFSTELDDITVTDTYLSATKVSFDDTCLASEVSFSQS
Chain of Androgen receptor (Homo sapiens) (P10275 whole entry, looked up): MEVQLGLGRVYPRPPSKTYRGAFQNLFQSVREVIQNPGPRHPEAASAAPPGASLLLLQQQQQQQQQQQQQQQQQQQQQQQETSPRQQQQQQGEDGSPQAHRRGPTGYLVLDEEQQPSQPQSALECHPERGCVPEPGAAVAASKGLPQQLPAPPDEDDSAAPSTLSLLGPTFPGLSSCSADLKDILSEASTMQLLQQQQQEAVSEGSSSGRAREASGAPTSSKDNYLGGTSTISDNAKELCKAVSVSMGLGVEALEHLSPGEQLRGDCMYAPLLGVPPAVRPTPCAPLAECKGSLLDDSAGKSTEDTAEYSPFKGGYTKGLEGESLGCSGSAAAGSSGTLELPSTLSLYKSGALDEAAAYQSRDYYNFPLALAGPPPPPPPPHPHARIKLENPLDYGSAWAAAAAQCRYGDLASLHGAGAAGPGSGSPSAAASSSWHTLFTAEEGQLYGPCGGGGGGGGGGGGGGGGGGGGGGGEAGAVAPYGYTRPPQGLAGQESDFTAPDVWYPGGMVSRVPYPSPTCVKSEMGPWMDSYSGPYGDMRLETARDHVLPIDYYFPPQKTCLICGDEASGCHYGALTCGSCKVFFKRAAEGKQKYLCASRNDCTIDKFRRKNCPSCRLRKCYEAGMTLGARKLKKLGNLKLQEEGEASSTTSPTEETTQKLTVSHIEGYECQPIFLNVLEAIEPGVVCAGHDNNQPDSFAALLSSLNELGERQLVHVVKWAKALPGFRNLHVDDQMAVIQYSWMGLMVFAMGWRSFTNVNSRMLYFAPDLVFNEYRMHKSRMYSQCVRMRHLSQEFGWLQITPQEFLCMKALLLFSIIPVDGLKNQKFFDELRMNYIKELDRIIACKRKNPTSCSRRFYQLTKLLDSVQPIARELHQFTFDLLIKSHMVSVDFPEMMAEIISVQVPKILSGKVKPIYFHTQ

In the case of `CCOC(=O)CC(C)C`, the Potency entry in [1], in test [2], in [3], in test [4], in test [5] and in [6] was “inactive” each time. The Potency result in test [7], in test [8], in test [10], in [11], in [12] and in test [13] was “inactive” in each case. Further, the Potency entry in [14] and in [17] was “inactive” throughout. Moreover, the outcome in [9], in [15] and in test [16] was inactive.
For `CCCCOCCOCCOCCOCCO`, the Potency entry in [1], in test [2], in test [3], in [4], in [18] and in [5] was “inactive” each time. Besides, the Potency entry in test [6], in test [7], in [8], in test [13], in test [14] and in test [17] was “inactive” throughout. The result in test [9], in test [15] and in [16] was inactive.
As for `CC1(C)CCC(C)(C)c2cc(NC(=O)c3ccc(C(=O)O)cc3)ccc21`, the Potency result in test [1], in [2], in test [4], in test [6], in test [7] and in [8] was “inactive” in each case. For the same compound, the Potency entry in test [13] and in test [14] was “inactive” each time. For the same compound, the Potency in test [3] is 18.8 µM (active); in test [10], 16.8 µM (active). The result in [9] and in test [15] was inactive.
Turning to `Cc1cccc(OCCOc2cccc(C)c2)c1`, the Potency result in test [1], in test [2], in [3], in [4], in test [18] and in [5] was “inactive” each time. Moreover, the Potency entry in test [6], in [7], in test [8], in [12], in [13] and in [14] was “inactive” in each case. In [17], the Potency result was “inactive”. Moreover, the outcome in test [9], in test [15] and in [16] was inactive.
In the case of `O=C(/C=C/c1ccc(O)c(O)c1)O[C@@H]1C[C@](O)(C(=O)O)C[C@@H](O)[C@H]1O`, the Potency result in test [1], in test [2], in test [3], in test [4], in test [18] and in test [10] was “inactive” throughout. Moreover, the Potency entry in test [11], in [12], in test [14] and in [17] was “inactive” throughout. Further, the outcome in test [9], in test [15] and in test [16] was inactive.
As for `COCCOCCOCCOCCOC`, the Potency result in test [1], in test [2], in test [3], in test [4], in test [19] and in [5] was “inactive” in each case. The Potency entry in test [6], in test [7], in [8], in test [14] and in test [17] was “inactive” in each case. The outcome in test [9], in [15] and in [16] was inactive. Moreover, the Potency in test [11] and in [12] was 21.7 µM (active) throughout.
As to `CCN(CC)CCc1nc(-c2ccccc2)no1`, the Potency result in test [1], in test [2], in [3], in [4], in [18] and in test [5] was “inactive” throughout. In addition, the Potency entry in test [6], in test [7], in test [8], in [10], in test [11] and in test [12] was “inactive” throughout. The Potency entry in test [14] and in test [17] was “inactive” in each case. For the same compound, the compound was called inactive in [9], in test [15] and in [16].
